Screening data deposited in PubChem by National Center for Advancing Translational Sciences (NCATS).
HT1080 IDH1KD tx – kills HT-1080 cells with IDH1 knockdown. HT-1080 IDH1 knockdown viability, ATP luminescence, 48 h. Potency, µM (series often up to 46.1 µM), for the others: top-dose activity, negative = toxicity, hits mostly cytotoxic. 2% of 360,000 active;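 also: potency is read from the fitted curve at half-maximal effect; 0% = DMSO wells and -100% = cell-free medium wells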
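Viability of IDH1-knockdown HT-1080 fibrosarcoma cells was assessed by CellTiter-Glo after 48 h at 37 °C with titrated compound; concentration-effect curves were classified by fit quality and response size.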
DT40 TDP1 no CPT – qHTS for Inhibitors of human tyrosyl-DNA phosphodiesterase 1 (TDP1): qHTS in cells in absence of CPT | DT40 Tdp1-/- hTDP1 cells, no CPT, ATP luminescence, 48 h | Potency, µM (doses to about 46.2 µM), without a hit: at the highest dose activity change, negative = growth inhibition, most hits filed as inhibitors | 15% of 420,000 active | AID 686978, 2013; also: potency is read from the fitted curve at half-maximal effect; nearly all actives have a fitted effect of over 55% in size
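Compound effects on proliferation are scored in DT40 Tdp1-/-;hTDP1 cells in the absence of CPT. ATP levels (CellTiter-Glo luminescence) are recorded after a ≥48 hr, 37 °C incubation.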
HT1080NT lethal – kills 2HG-producing HT-1080-NT fibrosarcoma cells; HT-1080-NT fibrosarcoma viability, CellTiter-Glo ATP luminescence, 48 h; Potency, µM (titrated, usually from 46.1 µM), without a hit: top-dose activity, negative = less viability, usual class: cytotoxic; 1.6% of 360,000 active; AID 686970;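 also: NT is the 2HG producing partner of a matched IDH1 knockdown line; potency is read from the fitted curve at half-maximal effect; 0% = DMSO-treated cells and -100% = media-only wells without cells; nearly all actives have a fitted effect of over 55% in size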
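Fibrosarcoma NT cells, 750 per well in 5% FBS RPMI, were exposed to compound for 48 hours. Viability: CellTiter-Glo luminescence.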
uPA surface inh – cell surface uPA generation inhibition | cell surface uPA generation assay, qHTS | Potency, µM (highest dose often 38.3 µM), without a hit: at the highest dose activity change, negative = inhibition, hits mostly inhibitors | 0.31% of 330,000 active | AID 540303; active = well fitted inhibition curve with a large enough effect; inconclusive = small, poorly fitted or top-dose-only effect; inactive = no such curve, though single readings can be large or run the other way; tested in mouse RAW 264.7 cells; also: potency is read from the fitted curve at half-maximal effect; nearly all actives have a fitted effect of over 55% in size
IL1B secr inh – blocks inflammasome-driven IL-1 beta release; 4.7% of 360,000 active; AID 743279; activity change, % at 57.5 µM; THP-1 LPS/ATP IL-1B secretion, AlphaLISA, 16 h; stronger effect = lower value; in the data active = activity change below about -50%; inconclusive = mostly about -30% to -49%
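Secreted IL-1B measured by AlphaLISA bead assay after 16 h compound exposure of THP-1 cells; compounds (final up to 57.5 uM) added 1 h before LPS (250 ng/mL) and ATP (1.25 mM) stimulation; lower signal means less secretion.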
TDP1 cell CPT – growth inhibition of DT40 Tdp1-/-;hTDP1 cells with camptothecin (screen for TDP1 inhibitors) | Potency, µM (highest dose often 46.2 µM), inactives show top-dose activity change, negative = growth inhibition, actives largely listed as inhibitors | 12% of 420,000 active | chicken DT40 Tdp1-/-;hTDP1 cells + 20 nM CPT, ATP luminescence, 48 h; also: potency is read from the fitted curve at half-maximal effect; nearly all actives have a fitted effect of over 55% in size
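Cell growth measured by CellTiter-Glo luminescence after a minimum 48 h, 37 C compound exposure with 20 nM CPT in Tdp1-knockout DT40 cells stably expressing hTDP1, seeded 400/well; qHTS titration format.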
An asterisk follows results filed as active; u = inconclusive; x = no result shown; [ ] = dose if it differs, or a comment. Hits are enriched below; roughly 19% of the tested compounds scored in any of these assays. Unless noted, calls follow the shape of the dose curve; as a rule, active = well fitted curve in the direction sought with a large enough effect; inconclusive = small, poorly fitted or top-dose-only effect, or another doubt; inactive = no such curve, though single readings can be large; an effect the other way counts as inactive or inconclusive. Unless noted, % is scaled to controls: 0 for no effect and ±100 for the full control effect.

SMILES	HT1080 IDH1KD tx	DT40 TDP1 no CPT	HT1080NT lethal	uPA surface inh	IL1B secr inh	TDP1 cell CPT
Cc1cnc(C(=O)N2CCCC(C(=O)c3ccc(C(C)(C)C)cc3)C2)cn1 (configuration not stated)	0.3%	23.1µM*	-1.0%	0.3%	24.6	u
C[C@@H]1CN(C(=O)c2cc(COc3cccc(C(F)(F)F)c3)on2)C[C@H](C)O1	-1.7%	u	0.0%	9.5%	-6.9	u
COC(=O)c1c(C)oc2ccc(N(C(=O)c3ccncc3)S(=O)(=O)c3ccc(OC)cc3)cc12	x	0.517µM*	x	x	x	0.581µM*
N#Cc1nc(N2CCCC2)nc(N(c2ccccc2)c2ccccc2)n1	x	-20.2%	x	x	x	8.5%
CC(C)Cn1nc(C(=O)NCc2ccccc2CN2CCCC2)c2ccccc2c1=O	0.2%	u	-0.5%	7.2%	u	u
O=C(NCC1Cc2cccc(-c3cnccn3)c2O1)C1COc2ccccc2O1 (configuration not stated)	x	-18.8%	x	x	x	9.5%
O=C(c1ccc2c(=O)n(C3CCCC3)c(=S)[nH]c2c1)N1CCc2ccccc21	-6.3%	20.6µM*	-7.5%	1.0%	0.0	11.6µM*
CSc1nc(SCCN(C)C)c2c3c(sc2n1)COC(C)(C)C3	u	18.4µM*	-23.7%	-3.6%	-60.9*	u
CCC(=O)c1cc(F)c(N2CCN(C(=O)Cc3ccccc3)CC2)cc1C	-9.8%	14.6µM*	1.1%	1.0%	-15.4	20.6µM*
Cn1cc(-c2nc3cnc(N4CCNCC4)nc3n(Cc3ccc(F)cc3)c2=O)c2ccccc21	x	7.31µM*	x	x	x	5.17µM*
Cc1ccc2c(CN3CCN(c4ccccc4)CC3)cc(=O)oc2c1	14.1%	-14.0%	24.3%	x	-6.7	-4.1%
CC(=O)OC1CCC2(C)C(CCC3C2CC(=O)C2(C)C3CC(C(C(C)=O)C(C)=O)C2C(C)=O)C1 (configuration not stated)	0.6%	u	0.0%	-0.8%	16.0	u
C[C@@H]1CN(C(=O)c2nc3ccc(Cl)cn3c2CN(C)CCc2cnn(C)c2)C[C@H](C)O1	16.8%	0.6%	1.4%	-15.8%	13.4	0.9%
Cc1cccc(CN2C(=O)c3ccccc3S(=O)(=O)c3ccc(C(=O)N4CCN(c5cc(C)ccc5C)CC4)cc32)c1	x	-28.2%	x	x	x	-21.2%
CN1CCN(C(=S)c2ccc(-c3cccc([N+](=O)[O-])c3)o2)CC1	-3.5%	23.1µM*	-0.3%	u	-23.3	-27.9%
Cc1ccc(N2C(=O)C3C4C=CC(CC4)C3C2=O)c([N+](=O)[O-])c1 (configuration not stated)	12.5%	0.2%	5.8%	-2.0%	-3.9	12.2%
O=C1[C@H]2[C@@H](c3ccc(F)cc3)N3C(=O)N(c4ccccc4)C(=O)[C@@]3(Cc3ccccc3)[C@H]2C(=O)N1C1CCCCC1	7.9%	-11.0%	11.7%	9.2%	-1.3	u
COc1ccc(-c2cc(C(=O)O)c3c(C)nn(-c4ccccn4)c3n2)cc1	7.1%	0.1%	8.6%	0.1%	8.4	-0.3%
Cc1ccc(NC(=S)Nc2cccc3cnccc23)cc1	-1.0%	16.4µM*	4.9%	-3.0%	9.7	u
O=C(CC1CCCC1)Nc1cc(S(=O)(=O)N2CCOCC2)ccc1O	3.0%	u	3.8%	4.2%	20.8	8.2µM*
COC(=O)Cn1c(C(=O)N2CCCC2)cc2c1C[C@H]1CN(C(=O)c3ccccc3)[C@@](Cc3ccc(OC)cc3)(C(=O)OC)[C@@H]21	6.3%	u	0.6%	x	5.6	u
CC(C)(C)C1CCc2nc(NC(=O)Cc3ccc(Cl)cc3)sc2C1 (configuration not stated)	x	7.31µM*	x	x	x	6.51µM*
CCOC(=O)C1(C)Oc2cccnc2NC1=O (configuration not stated)	0.2%	-13.4%	3.1%	6.5%	-69.7*	-4.2%
COc1ccc(CCN2C(=NC(=O)C(C)C)SC3CS(=O)(=O)CC32)cc1OC (configuration not stated)	7.2%	-20.6%	15.0%	-5.3%	11.4	11.5%
CC(NC(=S)Nc1cccc(C(F)(F)F)c1)C(C)(C)C (configuration not stated)	u	16.4µM*	u	0.3%	-80.9*	u
SMILES	HT1080 IDH1KD tx	DT40 TDP1 no CPT	HT1080NT lethal	uPA surface inh	IL1B secr inh	TDP1 cell CPT
CCOC(=O)N1CCN(S(=O)(=O)c2cc(-c3nn4c(C)nnc4c4ccccc34)ccc2C)CC1	8.1%	25.9µM*	6.9%	2.0%	19.5	u
COCCNC(=O)c1cccc(-n2c(C)nc3cccnc32)c1	x	-12.6%	x	x	x	-2.8%
COC(=O)[C@@]12C[C@@H](CC(=O)NCCC(C)C)C(=O)N(Cc3ccc4c(c3)OCO4)C1=CCC(C)(C)C2	u	18.4µM*	u	x	-55.2*	u
S=c1nc(-c2ccc(Br)cc2)oc2c1CCCC2	16.6%	-98.3%	16.2%	3.5%	23.2	20.6µM*
CCOc1ccc(C(C(=O)NCC2CCCO2)N(C(=O)c2snc(C(N)=O)c2N)c2cccc(F)c2)cc1 (configuration not stated)	-18.7%	u	-3.0%	-4.0%	-25.6	-26.8%
CCCn1c2ccccc2c2cnn(CC(=O)NCCCOC)c(=O)c21	-1.0%	-14.4%	0.7%	5.0%	13.3	-2.8%
O=C(O)c1cccc(Nc2nc(-c3ccccc3)nc3ccccc23)c1	-15.1%	-21.1%	-13.7%	-2.9%	13.4	6.9%
COc1ccc(C)cc1S(=O)(=O)NC(C)C(=O)Nc1ccc2c(c1)OCO2 (configuration not stated)	6.4%	7.9%	-1.2%	1.3%	1.4	10.8%
CN(CC(=O)Nc1cccc(F)c1)C(=O)CCCN1C(=O)c2cccc3cccc(c23)C1=O	-9.2%	u	-10.0%	-4.9%	-65.1*	u
COC(=O)[C@]1(Cc2ccccc2)N[C@H](c2ccc(SC3CCCCC3)c(OC)c2)[C@@H]2C(=O)N(C)C(=O)[C@@H]21	0.1%	u	22.9%	u	-9.5	u
COc1ccc(CCNS(=O)(=O)c2ccc(Br)cc2)cc1	-1.3%	2.4%	5.7%	1.7%	-6.2	25.6%
Cc1ccc2nc3c(nc2c1C)CCCC3	10.5%	-18.0%	9.8%	5.2%	10.4	0.7%
O=C(COc1ccc2ccc(=O)oc2c1)NC1CCN(Cc2ccccc2)CC1	-5.9%	-6.0%	-5.4%	3.3%	0.0	-10.2%
Cn1c(N2CCN(S(=O)(=O)c3ccc(Cl)cc3)CC2)nc2ccccc21	9.4%	u	-2.3%	-8.3%	6.9	u
Cc1ccc(C)c(N2CCN(C(=O)c3ccc4[nH]c(C)c(C)c4c3)CC2)c1	x	11.6µM*	x	x	x	11.6µM*
CCOc1cccc(C(=O)Nc2ccc(N(CC)CC)cc2)c1	-27.2%	u	-26.1%	-16.7%	-14.1	20.6µM*
O=C(COC(=O)c1ccco1)c1ccccc1	14.3%	3.6%	14.2%	1.9%	-11.8	-18.9%
O=[N+]([O-])c1ccc(Nc2nc(NCCO)nc(N3CCCC3)n2)cc1	0.7%	20.6µM*	-14.1%	-0.8%	-24.5	u
COc1cccc(CNC(=O)CSc2n[nH]c(-c3ccccc3Cl)n2)c1	x	u	x	x	x	-25.5%
